Screening data: PubChem BioAssay, several laboratories
Shown are actives, neighbours in structure and some others; about 7% of the full set was active somewhere.
KLK7 zymogen act: activators of human kallikrein-7 zymogen; P49862; purified proKLK7, EDANS-DABCYL substrate fluorescence; 100% is mature enzyme control, 0% vehicle; activation, % at 7 µM; actives 0.9% (n = 370,000); AID 652039;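 active = activation above the mean of all tested compounds plus 3 SD, computed per campaign excluding outliers beyond control limits, cut at about 13% in these data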
GRIN3A LBD mod: NR3A (human) ligand-binding domain modulation. NR3A LBD differential scanning fluorimetry, Tm shift; 0% = protein alone, 100% = glycine-bound protein. Tm shift relative to glycine control, % at 25 µM. actives 2.5% (n = 340,000);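 active = melting temperature shift of at least 10% of the positive control shift, at one fixed dose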
rCAG RNA binder: molecules binding r(CAG) RNA repeats; r(CAG) RNA repeat, TO-PRO-1 dye displacement fluorescence; inhibition, % at 3 µM; actives 1.3% (n = 370,000); AID 651821;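 active = inhibition above the plate cutoff, the mean of all test compounds on that plate plus 3 SD, cut at about 35% in these data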;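 also: 0% = DMSO alone and 100% = 100 µM mitoxantrone as full dye displacement; higher means more dye released from RNA so lower well fluorescence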
AHR activator: activators of human aryl hydrocarbon receptor | AHR-responsive luciferase reporter cells, luminescence | actives 2.5% (n = 320,000) | AID 2796 | activation, % at 5 µM | P35869; in the data active = activation above about 47%;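 also: 0% = vehicle wells and 100% = reference agonist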
ADAM17 inh: ADAM17 inhibition, QFRET primary screen. inhibition, % at 6.95 µM. P78536. AID 720648. recombinant ADAM17, EDANS/DABCYL FRET peptide cleavage. actives 0.83% (n = 370,000);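 active = inhibition above the mean of compounds lying between control limits plus 3 SD, set per campaign, cut at about 8.5% in these data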;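 also: 0% = DMSO-only wells as the low control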
Target sequence (P78536 215-824 limits assumed): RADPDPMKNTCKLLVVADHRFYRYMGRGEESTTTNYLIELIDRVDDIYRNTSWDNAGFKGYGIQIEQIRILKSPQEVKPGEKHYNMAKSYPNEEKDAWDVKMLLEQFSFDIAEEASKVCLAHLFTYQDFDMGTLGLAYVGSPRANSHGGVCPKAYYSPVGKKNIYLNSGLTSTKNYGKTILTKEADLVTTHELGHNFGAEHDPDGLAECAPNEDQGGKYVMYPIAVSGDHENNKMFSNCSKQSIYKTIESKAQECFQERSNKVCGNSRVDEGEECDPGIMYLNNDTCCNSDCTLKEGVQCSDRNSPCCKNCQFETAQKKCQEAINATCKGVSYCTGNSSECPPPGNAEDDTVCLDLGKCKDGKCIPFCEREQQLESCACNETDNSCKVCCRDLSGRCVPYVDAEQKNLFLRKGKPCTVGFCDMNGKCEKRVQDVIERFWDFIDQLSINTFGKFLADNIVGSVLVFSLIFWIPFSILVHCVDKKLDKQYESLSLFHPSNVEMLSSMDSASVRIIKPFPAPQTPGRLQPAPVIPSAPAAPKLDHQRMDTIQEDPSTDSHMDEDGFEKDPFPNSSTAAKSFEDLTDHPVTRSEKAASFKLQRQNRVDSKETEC
ADAM10 inh: inhibitors of human ADAM10 | O14672 | recombinant ADAM10, EDANS/DABCYL FRET peptide cleavage, 3 h | inhibition, % at 7 µM | actives 0.62% (n = 370,000) | AID 720582;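 active = inhibition above a per-campaign cutoff equal to the mean of compounds falling between control-based bounds plus 3 SD, cut at about 20% in these data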;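 also: 0% = DMSO wells while the 100% control is not disclosed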
AHR act confirm: human AHR activation, confirmation. activation, % at 9 µM. actives 87% (n = 2,300). shares compounds with AHR activator. human cells, AHR-responsive luciferase reporter, luminescence; in the data active = activation above about 49%;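 also: HepG2 hepatoma cells carrying a DRE-driven firefly luciferase reporter; 0% = vehicle wells and 100% = reference agonist wells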
PXR act counter: PXR activation, counter-screen for AHR activators; shares compounds with AHR activator; activation, % at 11.6 µM; actives 88% (n = 2,300); AID 434939; cell-based PXR reporter, luciferase luminescence; in the data active = activation above about 11%;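 also: human hepatoma DPX-2 cells expressing full-length human PXR; 0% = DMSO and 100% = reference agonist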
The depositor's hits bear a star; x = no result shown.

SMILES	KLK7 zymogen act	GRIN3A LBD mod	rCAG RNA binder	AHR activator	ADAM17 inh	ADAM10 inh	AHR act confirm	PXR act counter
Cn1c(=O)c([N+](=O)[O-])c(NCc2ccc3c(c2)OCO3)c2ccccc21	0	-1	4	89*	0	3	99*	86*
O=C(Nc1ccccc1)c1cc([N+](=O)[O-])ccc1NCc1cccnc1	0	1	-1	83*	2	5	104*	41*
CCCC1(CCC)NC(=O)N(CC(=O)Nc2ccc3c(c2)OCCO3)C1=O	1	2	3	2	0	-4	x	x
O=C(Nc1ccccc1)OCCN1C(=O)CCC12CCC(c1ccc(Cl)cc1)CC2 (stereo not given)	-1	x	4	x	2	-1	x	x
CCc1ccc(OCC2NCCc3cc(OC)c(OC)cc32)cc1 (stereo not given)	12	-2	-1	2	-15	-59	x	x
O=C(NCCCN1CCOCC1)C(=O)NCC1OCCN1S(=O)(=O)c1ccc(Cl)cc1 (stereo not given)	0	x	5	x	-1	1	x	x
Cc1cc(C(=O)O)ccc1-c1ccc(/C=C2\NC(=O)N(Cc3ccccc3Cl)C2=O)o1	x	-14	x	1	x	x	x	x
COc1ccccc1-n1nnnc1SCC(=O)Nc1ccc(C)c(N)c1	0	-1	4	94*	3	-6	81*	58*
Fc1ccc(N/N=C2/CC(c3ccccc3)Oc3ccccc32)c(F)c1 (stereo not given)	0	-4	12	98*	-8	-24	90*	26*
C[C@H]1CN(S(=O)(=O)C(C)(C)C)[C@H](CCO)/C1=C\CCO	-1	x	1	x	3	-2	x	x
C/C(=N\NC(=S)Nc1ccc(F)cc1)c1ccc2c(c1)OCCO2	-1	-8	4	137*	-1	-2	84*	14*
COc1ccc(CC(=O)Nc2ccc(C(=O)O)cc2NC(=O)Cc2ccc(OC)cc2)cc1	0	-1	12	-1	-2	-4	x	x
CC(=O)Nc1ccc(/C=N/Nc2nc3ccccc3[nH]2)cc1	1	1	-2	157*	-6	-7	107*	13*
Cc1ccc(Nc2nc(NCCO)nc3c2cnn3C)cc1Cl	0	0	11	81*	-7	4	120*	16*
CN(C)c1ccc([C@@H]2[C@@H]([N+](=O)[O-])[C@H]3C=Cc4ccccc4N3[C@H]2C(=O)c2ccc(Cl)cc2)cc1	-1	1	16	107*	2	6	98*	72*
CCCCCCCCN1C(=O)[C@@H](CC(=O)NCc2cccc(C(F)(F)F)c2)C[C@@]2(C(=O)OC)C1=C[C@H](C(C)C)O[C@@H]2C1CC1	0	x	13	x	-1	0	x	x
C=CCn1c(NCc2cc(C)ccc2O)nc2ccccc21	0	-30	0	4	0	-1	x	x
CCn1cnc2cc(NCc3ccc(Cl)cc3)ccc21	0	2	-1	99*	-7	-13	98*	32*
CCc1c(C)nc2cc(-c3ccc(Cl)cc3)[nH]n2c1=O	1	-5	1	113*	-8	-15	95*	22*
CC(C)N(C(=O)COC(=O)CNC(=O)c1ccc(Br)cc1)c1ccccc1	-1	-1	-3	2	-2	1	x	x
Cc1ccc(Nc2n[nH]c(C)c2[N+](=O)[O-])c(C)c1	1	-2	1	132*	4	8	127*	15*
Fc1ccc(-c2csc(NC(=S)Nc3ccccc3)n2)cc1	0	25*	21	84*	3	9	79*	32*
Cc1cccc(-c2nnc(NC(=O)c3ccco3)s2)c1	0	24*	6	164*	-1	0	129*	54*
Cc1cc(=O)c2ccccc2[nH]1	0	-2	-3	7	-7	-9	x	x
Cc1ccc(OC(F)F)c(NC(=O)Nc2ccc3c(c2)OCO3)c1	1	-1	-4	82*	3	8	75*	47*
CCC(=O)N(CCc1ccccc1)Cc1cc2cc3c(cc2[nH]c1=O)OCO3	0	-1	0	92*	-28	-79	93*	54*
COC(=O)C[C@@H]1C=C[C@H](NC(=O)Nc2cc(F)ccc2F)[C@@H](CO)O1	0	x	1	x	-8	-18	x	x
